# Measurements as given in PubChem BioAssay AID488969 (Vanderbilt High Throughput Screening Facility, 2010).
# In all, about 110,000 compounds were measured (“z-score”: median about -0.1, highest 2% from about 2 on). The sample as a whole holds a higher share of the highest values than the screen did. Activity calls are given as the source filed them.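 Rule for the calls: active = z-score in the third read window above 3 or below -3; inactive = the rest.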
# Target: Metabotropic glutamate receptor 8 (Rattus norvegicus) (UniProt P70579)
# Sequence (P70579 whole entry, looked up): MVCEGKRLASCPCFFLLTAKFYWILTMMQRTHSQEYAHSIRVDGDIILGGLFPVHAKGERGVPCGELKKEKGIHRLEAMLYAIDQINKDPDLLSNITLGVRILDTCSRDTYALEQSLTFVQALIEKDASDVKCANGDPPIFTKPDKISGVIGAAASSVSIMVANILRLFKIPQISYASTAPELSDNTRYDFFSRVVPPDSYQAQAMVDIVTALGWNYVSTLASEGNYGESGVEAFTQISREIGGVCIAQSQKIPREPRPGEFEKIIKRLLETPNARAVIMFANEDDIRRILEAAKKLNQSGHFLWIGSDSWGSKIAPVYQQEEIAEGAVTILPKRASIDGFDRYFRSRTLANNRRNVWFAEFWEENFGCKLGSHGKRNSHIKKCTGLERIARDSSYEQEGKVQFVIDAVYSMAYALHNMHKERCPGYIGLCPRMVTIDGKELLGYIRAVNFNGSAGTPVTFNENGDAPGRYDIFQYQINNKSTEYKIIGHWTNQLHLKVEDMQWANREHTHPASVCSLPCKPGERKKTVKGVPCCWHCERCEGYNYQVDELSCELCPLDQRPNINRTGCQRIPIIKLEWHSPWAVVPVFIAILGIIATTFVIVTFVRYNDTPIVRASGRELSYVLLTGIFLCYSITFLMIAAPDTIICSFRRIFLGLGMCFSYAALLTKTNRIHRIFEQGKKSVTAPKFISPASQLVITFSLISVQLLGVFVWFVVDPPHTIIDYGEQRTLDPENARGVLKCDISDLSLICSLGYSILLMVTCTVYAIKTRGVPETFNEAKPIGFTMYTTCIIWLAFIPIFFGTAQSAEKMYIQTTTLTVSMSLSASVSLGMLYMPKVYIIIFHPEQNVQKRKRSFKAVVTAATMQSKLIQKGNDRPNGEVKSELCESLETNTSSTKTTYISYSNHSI
# Assay: rat mGluR8 modulators via GIRK flux, primary screen, cell-based, thallium flux, HTS (AID 488969)
# Conditions: HEK293 rat mGluR8, GIRK (G protein-gated inwardly rectifying potassium channel) thallium flux, FluoZin2; at 10 µM; stronger effect = higher value; submaximal glutamate (EC20) added with thallium
row,SMILES,z-score
1,COC(=O)CCC(=O)Nc1cccc(Cl)c1,-0.0969
2,Cc1cc2cc(C(c3nnnn3C(C)(C)C)N(Cc3ccco3)CC3CCCO3)c(=O)[nH]c2cc1C (centres undefined),-0.208
3,Cc1cc(-c2ccccc2)c(C#N)c(=S)[nH]1,0.152
4,Cc1nc2ccccc2cc1C(=O)N/N=C/c1cccs1,-0.0999
5,CCOC(=O)c1c(N)sc2c(OCC)c(Br)ccc12,0.151
6,NC(N)=N/N=C/c1ccc(OCc2ccccc2)cc1,0.177
7,CC(C)OC(=O)c1cccnc1SCC(=O)N(C)c1ccccc1,-0.698
8,CCOc1ccc(/C=C/C(=O)Nc2ccc(N3CCOCC3)cc2)cc1,-0.494
9,CCC(NC(=O)Nc1nnc(C(F)(F)F)s1)(C(F)(F)F)C(F)(F)F,0.241
10,O=C(N/N=C\c1cc(Br)cs1)C1COc2ccccc2O1 (centres undefined),2.32
11,CCCCN1C(=O)c2ccccc2C1C(=O)NC1CCCC1 (centres undefined),3.2 (active)
12,COc1ccc(C(=O)N(Cc2ccccc2)Cc2cc3cc4c(cc3[nH]c2=O)OCCO4)cc1,0.201
13,COC(=O)c1c(C)[nH]c(C(=O)CSc2ncnc3sc(-c4ccccc4)cc23)c1C,1.11
14,Cc1ccc(-c2nc3ncccn3c2NC(=O)C2CC2)cc1,0.268
15,CN1CCN(Cc2cccc(Oc3ccccc3)c2)CC1,0.0807
16,Cn1nc(CC(=O)Nc2cccc3ncccc23)c2ccccc2c1=O,2.01
17,CCCCN(CC)CCCNC(=O)CC1Nc2ccccc2NC1=O (centres undefined),0.0522
18,CCC1(C)Cc2c(sc3c2c(=O)n(C)c2nnc(SCc4ccc5c(c4)OCO5)n32)CO1 (centres undefined),3.12 (active)
19,CN(C)S(=O)(=O)c1cc(NC(=O)COC(=O)c2ccc3c(c2)OCO3)ccc1Cl,10.1 (active)
20,CCCNC(=O)Cc1ccsc1,0.11
21,CCOC(=O)c1cnc(SCC(=O)Nc2nnc(CC)s2)nc1N,0.763
22,O=C(Cc1cccs1)Nc1nnc(Cc2ccccc2)s1,-0.0843
23,CCOC(=O)CCC(=O)N1CCOCCOCCN(C(=O)CCC(=O)OCC)CCOCC1,-0.107

row,SMILES,z-score
1,CC(C)CNS(=O)(=O)c1ccc(OCC(=O)Nc2ccc3c(c2)OCO3)c(Cl)c1,-0.19
2,CN1CCC(=NNC(=O)C(=O)NC2CCCCC2)CC1,2.04
3,Cc1ccc(C(=O)N/C(=C\c2ccc(-c3ccc(Br)cc3)o2)C(=O)NC2CCS(=O)(=O)C2)cc1 (centres undefined),-0.13
4,O=C(NCC(=O)N(Cc1cccs1)C(C(=O)NC1CCCCC1)c1ccco1)c1ccco1 (centres undefined),2.96
5,CCN(CC)S(=O)(=O)c1ccc(NC(=O)c2ccc(NS(C)(=O)=O)cc2)cc1,1.67
6,COc1cc(NC(=O)c2ccco2)c(OC)cc1NC(=O)CSc1nnc(-c2cccs2)n1C,-1.07
7,COc1c2occc2c(OC)c2c(=O)cc(C(F)(F)F)oc12,2.92
8,Fc1cccc(C2NN=C(c3ccccc3)S2)c1 (centres undefined),6.37 (active)
9,CCCOc1ccc(CSc2nc3ccccc3[nH]2)cc1,1.22
10,O=C(N/N=C/c1ccccn1)c1ccc(Br)cc1,1.82
11,FC(F)(F)c1cccc(NC(=S)NCc2ccccn2)c1,0.164
12,Cc1ccc(Cl)c(NC(=S)N(CCCN2CCOCC2)Cc2ccco2)c1,-0.227
13,CCOC(=O)c1c(NC=O)sc2c1CCC2,-0.85
14,Oc1ccc(/C=N/N=C(c2ccccc2)c2ccccc2)c(O)c1O,-0.213
15,CCOC(=O)Nc1ccc(S(=O)(=O)Nc2cc(C)nc(C)n2)cc1,-0.12
16,CCc1cc2c(=O)[nH]c(Cc3ccccc3)nc2s1,-0.371
17,Cc1sc(NC(=O)CSc2nnc(-c3ccc(F)cc3)o2)c(C#N)c1C,-0.213
18,Cc1cc(Br)ccc1NC(=S)Nc1cccc([N+](=O)[O-])c1,0.848
19,O=C(NCCCN1CCOCC1)c1ccc2c(=O)n(CCc3ccccc3)c(=O)[nH]c2c1,1.15
20,CNS(=O)(=O)c1cccc(C(=O)OC2CCCCC2=O)c1 (centres undefined),2.06
21,CC(=O)c1sc(Nc2nc3ccc(F)cc3s2)nc1C,0.302
22,S=C(NCc1cccs1)Nc1cccc(Cl)c1,4.52 (active)
23,Cc1nc2ncnn2c(C)c1CCC(=O)Nc1csc(N)n1,-0.0552

row,SMILES,z-score
1,Cc1cccc(C)c1-n1c(SCC(=O)N2CC(=O)Nc3ccccc32)nc2ccccc2c1=O,-0.109
2,CC(=O)Nc1ccc(OCC(O)CN2C(C)CCCC2C)cc1 (centres undefined),-0.417
3,Cc1ccc(Nc2nc(Oc3ccc(=O)[nH]n3)nc(N(C)C)n2)cc1,-0.00557
4,CCOC(=O)C1(C(=O)OCC)CC1c1ccccc1 (centres undefined),-0.0513
5,CCc1nnc(NC(=O)c2cc(-c3ccccc3)nn2-c2ccccc2)s1,0.27
6,O=C(Cn1ccc2ccccc2c1=O)N1CCN(Cc2ccc3c(c2)OCO3)CC1,0.477
7,C/C(=N\NC(N)=S)C12CC3CC(CC(C3)C1)C2,2.47
8,O=C(Cn1nnc(-c2ccccc2F)n1)Nc1cccc2ncccc12,2.27
9,C/C(=N\OC(=O)c1ccc(Cl)cc1)c1nccs1,-0.0963
10,COc1ccc(C(=O)N/C(=C\c2cccc3ccccc23)C(=O)NCCc2c[nH]c3ccccc23)cc1OC,-1.59
11,CCN(c1ccc(NC(=O)COC(=O)CCC(=O)c2ccc(F)cc2)cc1)C(C)C,-0.471
12,Oc1cnc2ccccc2c1CN1CCOCC1,-0.0791
13,COc1ccc(N(CC(=O)Nc2nccs2)S(=O)(=O)c2c(C)nn(C)c2C)cc1,0.0495
14,Cc1c(NC(=O)/C(C#N)=C/c2cccs2)c(=O)n(-c2ccccc2)n1C,0.559
15,O=C(Cc1ccc(Cl)cc1)Nc1ccc(N2CCN(C(=O)c3ccco3)CC2)c(Cl)c1,2.13
16,C=CCc1ccc(OCC(O)COCC)c(OC)c1 (centres undefined),-0.12
17,c1ccc(C2CCC(N3CCC(N4CCCCC4)CC3)CC2)cc1 (centres undefined),-0.423
18,CCn1c(-c2cccc(Br)c2)n[nH]c1=S,2.35
19,CCOc1cccc(C(=O)Nc2ccc3oc(Cc4ccc(Cl)cc4)nc3c2)c1,-0.351
20,COc1ccc(OCc2nc(N)nc(Nc3ccc(C)cc3)n2)cc1,0.32
21,COc1ccccc1NC(=S)N(CCc1c(C)[nH]c2ccccc12)Cc1cccs1,0.381
22,Cc1cccc(NC2=NC(=S)N(CC#N)C23CCCCC3)c1,1.02
23,N/C(=N\c1nc2c(c(=O)[nH]1)CCC2)Nc1ccccc1,0.214

row,SMILES,z-score
1,COCc1cc(C)nc(Nc2ccc(C)cc2C)c1C#N,-0.225
2,CC(C)Cn1c(SCC(=O)N2CCCCC2)nc2ccccc2c1=O,-0.537
3,Cc1ccccc1NC(=O)CNc1ccc(Cl)c(C(F)(F)F)c1,-0.365
4,Nc1nc(SCC(=O)N2CCCC2)[nH]c(=O)c1NC(=O)c1ccco1,0.975
5,O=C(NC1CCCC1)C(c1cccnc1)N(C(=O)c1csnn1)C1CCCC1 (centres undefined),-0.145
6,O=C(NNC(=S)NC1CCCCC1)c1cccc(S(=O)(=O)Nc2ccccc2Cl)c1,-0.537
7,CN(C)CCNC(=O)Nc1ccc(Cl)c(Cl)c1,0.092
8,C=CCNC(=S)Nc1ccc(Br)cc1F,-0.377
9,CC1CCN(c2ncccc2C(=O)O)CC1,4.14 (active)
10,CC(C)c1nc2cc3ccccc3cc2[nH]1,0.396
11,O=C1NC(=O)C2(COC(c3ccccc3Cl)OC2)S1 (centres undefined),-0.116
12,CC1(C)CC(=O)c2cnc(NC(=O)CCc3ccccc3)nc2C1,-0.267
13,CCOC(=O)/C(=N\Nc1ccc(OC)cc1)c1csc(Nc2ccccc2)n1,0.551
14,Cc1ccc(Cn2c(SCC(=O)N3CC(=O)Nc4ccccc43)nc3ccccc3c2=O)cc1,1.31
15,CCN(c1ccccc1)S(=O)(=O)c1ccc(NC(=S)NC(=O)c2ccc(Br)o2)cc1,5.31 (active)
16,CC1CN(C(=O)C2CC2)C(C)CN1C(=O)C1CC1 (centres undefined),0.00492
17,CN1C(=O)COc2ccc(C(=O)c3oc4ccccc4c3-c3cnc4c(c3)COc3ccccc3-4)cc21,-0.142
18,COC(=O)Cn1c(CN2CCc3ccccc3C2)nc2c1c(=O)n(C)c(=O)n2C,5.81 (active)
19,CCOC(=O)c1c(-c2ccc(OC)cc2)nc2nonc2c1N,0.0715
20,CCn1cc(C2=NOC(C(=O)Nc3ccccc3C(=O)OC)C2)c(C)n1 (centres undefined),-0.574
21,COCCNC(=O)c1ccccc1-c1nc(-c2ccccc2OC)no1,0.0674
22,NS(=O)(=O)c1ccc(CCNC(=O)C2CCN(S(=O)(=O)c3cnc[nH]3)CC2)cc1,-0.00955
23,CCc1nc(C)cn1S(=O)(=O)c1cc(Br)c(C)cc1OC,-0.193

row,SMILES,z-score
1,COc1ccc(OCCn2nnc(-c3ccc(Cl)cc3)n2)cc1,0.195
2,O=C(O)CCC(=O)Nc1ccc(N2CCCCC2)c(C(=O)O)c1,0.0405
3,CCCCCc1nnc(NC(=O)Cc2cccs2)s1,12.3 (active)
4,CCN(CC)S(=O)(=O)c1ccc(N2CCOCC2)c(NC(=O)Cc2ccc(Cl)cc2)c1,0.141
5,CCOC(=O)c1[nH]c(C)c(C(=O)NC2CCCC2)c1C,-0.06
6,Cc1ccc(C)c(NC(=S)NNC(=O)c2csc3c2CCC(C)C3)c1 (centres undefined),13.8 (active)
7,COc1ccc(-c2nnc(NC(=O)c3ccc(S(=O)(=O)N4CCc5ccccc5C4)cc3)o2)cc1,9.68 (active)
8,COc1ccc(CN2C(=O)c3ccccc3C(/C=N/OCc3ccc(Cl)cc3)C2=O)cc1 (centres undefined),0.378
9,O=C(NC1CCc2ccccc21)C1CCN(S(=O)(=O)c2ccc(-n3cnnn3)cc2)CC1 (centres undefined),0.204
10,O=C(COc1cc(O)c2c(=O)cc(-c3ccccc3)oc2c1)c1ccccc1,0.0143
11,Cc1ccc(C(=O)NNC(=S)Nc2cccc3ccccc23)s1,1.65
12,CCC(=O)NC(=S)NNC(=O)c1ccc([N+](=O)[O-])cc1,0.17
13,O=C(Nc1nnc(-c2ccc(Cl)cc2)o1)Nc1ccccc1Cl,1.85
14,CCOC(=O)C1C(=O)CC(C)(O)C(C(=O)OCC)C1c1ccc(OC)cc1 (centres undefined),-0.0838
15,S=c1[nH]nc(-c2ccncc2)n1Cc1ccco1,-0.198
16,CCOC(=O)C1=NN(C(=O)c2ccc(C)cc2)C(O)(c2ccc(Cl)cc2)C1 (centres undefined),10.4 (active)
17,Cc1ccc2c(c1)nc(NCCO)n2C,-0.14
18,OCCNc1nc(N2CCCC2)nc(N2CCCC2)n1,-0.968
19,Cc1noc(C)c1S(=O)(=O)N1CCC(C(=O)N2CCN(C(=O)c3ccco3)CC2)CC1,-0.53
20,CCCN(Cc1ccc(N(C)C)cc1)CC1CC1,-0.858
21,COc1cccc(NC(=O)Nc2cccs2)c1,1.67
22,Cc1ccccc1NC(=O)CSc1nc(COc2ccccc2)nc2ccccc12,0.264
